From PubChem
A selection: hits, their analogues and other compounds. The true share with any hit is near 19%.
IL-1B inflam inh – qHTS for Inhibitors of Inflammasome Signaling: IL-1-beta AlphaLISA Primary Screen. AID 743279, 2014. activity change, % at 57.5 µM. actives 4.7% (n = 360,000). THP-1 LPS/ATP IL-1B secretion, AlphaLISA, 16 h; hits give low values; in the data active means activity change below about -50%; inconclusive means mostly about -30% to -49%; further: on the % scale 0 is the no-effect control and ±100 the full control effect
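THP-1 cells pretreated 1 hr with compounds (up to 57.5 uM final), then stimulated with LPS (250 ng/mL final) plus ATP (1.25 mM final); secreted IL-1B measured by AlphaLISA after 16 hr, decreased signal indicating inhibition.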
DT40 TDP1 CPT – qHTS for Inhibitors of human tyrosyl-DNA phosphodiesterase 1 (TDP1): qHTS in cells in presence of CPT | actives 12% (n = 420,000) | Potency, µM (doses to about 46.2 µM), for inactives: at the highest dose activity change, negative = growth inhibition, actives largely listed as inhibitors | chicken DT40 Tdp1-/-;hTDP1 cells + 20 nM CPT, ATP luminescence, 48 h | AID 686979, 2013; further: potency means the concentration at half of the fitted maximal effect; on the % scale 0 is the no-effect control and ±100 the full control effect; nearly all actives have a fitted effect of over 55% in size
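Chicken DT40 Tdp1-/- cells stably complemented with human TDP1 were seeded at 400 cells/well in medium containing 20 nM camptothecin, exposed to pin-transferred compounds, and grown at 37 °C for at least 48 hr. Viability was read as ATP luminescence.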
TDP1 block – qHTS Assay for Inhibitors of Tyrosyl-DNA Phosphodiesterase (TDP1); recombinant TDP1, AlphaScreen DNA substrate cleavage; Potency, µM (highest dose often 130 µM), for inactives: at the highest dose activity change, negative = inhibition, usual class: inhibitors; actives 0.28% (n = 350,000); AID 485290, 2010; further: potency means the concentration at half of the fitted maximal effect; on the % scale 0 is the no-effect control and ±100 the full control effect; nearly all actives have a fitted effect of over 40% in size
Target sequence (Q9NUW8 whole entry, looked up): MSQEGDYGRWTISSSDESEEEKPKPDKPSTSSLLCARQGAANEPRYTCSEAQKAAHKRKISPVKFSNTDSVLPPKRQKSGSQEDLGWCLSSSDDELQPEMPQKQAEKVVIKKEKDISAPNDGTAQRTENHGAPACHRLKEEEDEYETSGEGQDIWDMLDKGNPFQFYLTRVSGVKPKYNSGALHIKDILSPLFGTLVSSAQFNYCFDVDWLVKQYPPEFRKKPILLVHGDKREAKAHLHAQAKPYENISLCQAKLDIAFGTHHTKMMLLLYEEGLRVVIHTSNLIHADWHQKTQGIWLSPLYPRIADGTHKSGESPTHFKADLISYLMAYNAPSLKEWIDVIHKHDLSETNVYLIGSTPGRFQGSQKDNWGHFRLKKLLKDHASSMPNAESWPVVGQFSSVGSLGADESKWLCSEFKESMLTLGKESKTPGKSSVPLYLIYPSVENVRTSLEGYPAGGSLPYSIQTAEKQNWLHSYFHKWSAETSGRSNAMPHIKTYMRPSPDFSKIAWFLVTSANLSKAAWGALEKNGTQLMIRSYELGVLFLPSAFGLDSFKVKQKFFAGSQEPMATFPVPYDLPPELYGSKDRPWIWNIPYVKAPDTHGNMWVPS
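Recombinant E. coli-expressed Tdp1 (1 nM) preincubated with compound 15 min at RT, then 5'-biotin/3'-phosphotyrosine-FITC DNA substrate (15 nM) added for 5 min. AlphaScreen beads (10 ug/ml) added, 10 min RT; tyrosine-FITC cleavage read as signal loss.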
TGFb SMAD3 inh – qHTS for Inhibitors of TGF-b; HepG2 CAGA-GFP TGF-b/SMAD3 reporter, GFP fluorescence, 18 h; TGF-beta stimulated, 500 pg/mL final; Potency, µM (titrated, usually from 46.1 µM), for the others: at the top dose activity, negative = inhibition, actives largely listed as inhibitors; actives 1.2% (n = 410,000); further: potency means the concentration at half of the fitted maximal effect; on the % scale 0 is the no-effect control and ±100 the full control effect; nearly all actives have a fitted effect of over 65% in size
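Smad-responsive CAGA-GFP expression was quantified in HEPG2 cells exposed to compounds and 500 pg/mL final TGF-beta for 18 h at 37 degrees C; unstimulated wells defined full inhibition.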
HepG2 viability – qHTS for Inhibitors of TGF-b: Cytotox Counterscreen; HepG2 CAGA-GFP viability, ATP luminescence, 18 h; Potency, µM (top dose mostly 46.1 µM), for the others: top-dose activity change, negative = cytotoxicity, most hits filed as cytotoxic; actives 0.76% (n = 410,000); further: potency means the concentration at half of the fitted maximal effect
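CellTiter-Glo luminescence gave cytotoxicity after 18 hours at 37 degrees C. The cells were HepG2 CAGA-GFP in 1% FBS DMEM, stimulated with 500 pg/mL TGF-beta after compound addition. %Activity was normalised to no-cell wells (complete cell-killing) and DMSO (no toxicity), and curves were fitted and classified.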
DT40 TDP1 no CPT – qHTS for Inhibitors of human tyrosyl-DNA phosphodiesterase 1 (TDP1): qHTS in cells in absence of CPT | actives 15% (n = 420,000) | DT40 Tdp1-/- hTDP1 cells, no CPT, ATP luminescence, 48 h | AID 686978, 2013 | Potency, µM (highest dose often 46.2 µM), without a hit: at the top dose activity change, negative = growth inhibition, actives largely listed as inhibitors; further: potency means the concentration at half of the fitted maximal effect; on the % scale 0 is the no-effect control and ±100 the full control effect; nearly all actives have a fitted effect of over 55% in size
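Compound effects on proliferation are scored in DT40 Tdp1-/-;hTDP1 cells in the absence of CPT. ATP levels (CellTiter-Glo luminescence) are recorded after a ≥48 hr, 37 °C incubation.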
Numbers without * were called inactive; u = inconclusive; x = no result shown; [ ] = dose if it differs, or a comment. Unless noted, the call rests on the fitted dose curve; in most records, active means well fitted curve in the direction sought with a large enough effect; inconclusive means small, poorly fitted or top-dose-only effect, or another doubt; inactive means no such curve, though single readings can be large; an effect the other way counts as inactive or inconclusive.

SMILES	IL-1B inflam inh	DT40 TDP1 CPT	TDP1 block	TGFb SMAD3 inh	HepG2 viability	DT40 TDP1 no CPT
Cc1onc(-c2c(F)cccc2Cl)c1C(=O)OCC(=O)c1c[nH]c2ccccc12	-52*	u	x	u	-11%	18µM*
COc1cccc(-c2cc(C(F)(F)F)nc(-n3cc(Cl)cn3)n2)c1	x	u	-2%	-3%	-5%	16µM*
CCN1C(=O)c2ccccc2S(=O)c2ccc(C(=O)N3CCN(c4ccccc4OC)CC3)cc21 (stereo unspecified)	x	u	5%	-18%	4%	u
Cc1ccc(S(=O)(=O)N2CCN(C(=O)COC(=O)CCOc3ccc(C(C)(C)C)cc3)CC2)cc1	-15	12µM*	-5%	12%	-4%	10µM*
CC(C)n1cnc(S(=O)(=O)N2CCCC(C(=O)NCc3ccccc3Cl)C2)c1 (stereo unspecified)	x	-24%	4%	-19%	-26%	-21%
COc1cc(=O)n2c(c1C(=O)N(C)Cc1nccs1)CCN(Cc1c(F)ccc(F)c1F)CC2	x	6%	x	x	x	-2%
Cc1cc(NC(=O)C2CC(=O)N(c3ccccc3Cl)C2)no1 (stereo unspecified)	17	3%	x	-2%	-4%	-3%
COc1ccc(CNC(=O)c2sccc2-c2ccccc2)cc1OC	36	u	6%	-16%	-22%	u
N#Cc1ccccc1S(=O)(=O)N1CCN(C(=O)C2COc3ccccc3O2)CC1 (stereo unspecified)	8	-10%	40µM*	0%	-13%	-5%
COc1ccc(OCCN(C)C(=O)c2cccc(S(=O)(=O)N(C)c3ccccc3)c2)cc1	u	12µM*	2%	u	-4%	18µM*
CC(=O)c1cccc(NC(=O)Nc2cccs2)c1	0	16µM*	-5%	-6%	-7%	u
COc1ccc(C(=O)NCCCNC(=O)c2cccnc2)cc1Br	10	u	3%[56.1 µM]	8%	14%	-8%
Cc1ccc(NC(=S)NCc2ccccn2)cc1	-10	5%	3%	u	-5%	-18%
CCCc1nc2ccc(C)cn2c1Cc1ccsc1	36	13µM*	x	-4%	-3%	9.2µM*
CC[C@H](C)[C@@H](CO)NC(=O)[C@H]1O[C@@H](n2ccc(N)nc2=O)[C@H](O)[C@@H]1O	26	-11%	x	14%	-13%	-7%
COc1cc(Br)cc(Br)c1OCC(=O)N/N=C/c1c(C)n(C)n(-c2ccccc2)c1=O	-9	10%	-7%	4%	2%	4%
O=C(Nc1cccc(-c2ccc(N3CCOCC3)nn2)c1)c1ccccc1	-21	u	x	13%	-7%	u
Cc1ccccc1CNC(=O)c1cccc(NC(=O)N2CCSc3ncccc32)c1	x	18µM*	6%	0%	-13%	16µM*
O=S(=O)(Nc1cccnc1)c1cccc(C(F)(F)F)c1	-4	-9%	4%	-8%	-8%	-13%
O=C(NCc1ccccc1)C1C(=O)Nc2ccccc2C(=O)N1Cc1ccccc1 (stereo unspecified)	-9	6%	x	x	x	u
COc1ccc(C(=O)Nc2ccc(OCC(F)(F)C(F)F)c(C(F)(F)F)c2)cc1OC	-23	11µM*	2%	u	3%	11µM*
